Screens (PubChem)
GCN5L2 inh = GCN5L2 (KAT2A) acetyltransferase inhibition | GCN5L2 HAT assay, ThioGlo1 CoA-SH fluorescence | Potency, µM (titrated, usually from 58.9 µM), usual class: inhibitors | 390,000 compounds, 0.21% hits | Q92830 | AID 504327
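GCN5L2 (20 nM) in 50mM HEPES pH 7.5, 0.1mM EDTA, 0.01% Tween-20 preincubated 15 min with compounds at room temperature. Reaction started with H3(1-25) 75uM, acetyl-CoA 70uM, ThioGlo1 50uM; CoA-thiol fluorescence (Ex340/Em540) read at 0 and 20 min.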
VDR inhibitor = vitamin D3 receptor (human) inhibition | P11473 | VDR-SRC2-3 peptide fluorescence polarization, 2 h | Potency, µM, actives largely listed as inhibitors | 400,000 compounds, 0.93% hits | AID 504847
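Reagent solutions, kept cold and dark, are dispensed first; compounds are then pinned in at 23 nl, plates briefly spun, and incubated 2 h at ambient temperature. Inhibition of VDR–SRC2-3 peptide binding is read by fluorescence polarization.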
TDP1 cell noCPT = qHTS for Inhibitors of human tyrosyl-DNA phosphodiesterase 1 (TDP1): qHTS in cells in absence of CPT; AID 686978, 2013; 420,000 compounds, 15% hits; DT40 Tdp1-/- hTDP1 cells, no CPT, ATP luminescence, 48 h; Potency, µM (titrated, usually from 46.2 µM), most hits filed as inhibitors; note: nearly all actives have a fitted effect of over 55% in size
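Readout: luminescence from CellTiter-Glo after 30 min in the dark at RT. Cells: DT40 Tdp1-/- with stable hTDP1, 400/well. Exposure: compounds alone, ≥48 hr, 37 °C.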
TDP1 cell CPT = growth inhibition of DT40 Tdp1-/-;hTDP1 cells with camptothecin (screen for TDP1 inhibitors); AID 686979; chicken DT40 Tdp1-/-;hTDP1 cells + 20 nM CPT, ATP luminescence, 48 h; 420,000 compounds, 12% hits; Potency, µM (titrated, usually from 46.2 µM), usual class: inhibitors; note: nearly all actives have a fitted effect of over 55% in size
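Chicken DT40 Tdp1-/- cells complemented with human TDP1, 400 cells/well, exposed to compounds plus 20 nM camptothecin for at least 48 h at 37 C; viability read as ATP content by CellTiter-Glo luminescence.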
PLK1 PBD inh = PLK1 (human) polo-box domain binding inhibition; 360,000 compounds, 2.8% hits; Plk1 PBD binding of FITC phosphopeptide, fluorescence polarization; P53350; AID 720504; Potency, µM, actives largely listed as inhibitors; note: series mostly up to about 57 µM; nearly all actives have a fitted effect of over 65% in size
Target sequence (P53350 whole entry, looked up, the tested form may be a part): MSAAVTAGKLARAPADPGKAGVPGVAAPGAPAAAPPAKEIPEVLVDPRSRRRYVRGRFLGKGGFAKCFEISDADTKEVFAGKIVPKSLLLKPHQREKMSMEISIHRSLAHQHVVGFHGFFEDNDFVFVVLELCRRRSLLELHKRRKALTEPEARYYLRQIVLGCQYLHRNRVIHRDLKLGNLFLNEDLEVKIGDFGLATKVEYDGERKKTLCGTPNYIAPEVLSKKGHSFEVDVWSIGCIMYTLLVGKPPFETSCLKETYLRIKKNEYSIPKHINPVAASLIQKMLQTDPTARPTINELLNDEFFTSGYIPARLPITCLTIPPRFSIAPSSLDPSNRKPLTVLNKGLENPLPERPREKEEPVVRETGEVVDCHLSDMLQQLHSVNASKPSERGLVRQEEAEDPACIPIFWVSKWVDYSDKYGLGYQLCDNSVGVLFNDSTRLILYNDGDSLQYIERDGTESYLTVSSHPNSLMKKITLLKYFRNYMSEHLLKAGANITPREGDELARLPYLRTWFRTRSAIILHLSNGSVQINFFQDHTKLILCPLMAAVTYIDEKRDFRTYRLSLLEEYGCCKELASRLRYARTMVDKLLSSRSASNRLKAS
TDP1 inh = TDP1 (human) enzyme inhibition. Q9NUW8. recombinant TDP1, AlphaScreen DNA substrate cleavage. Potency, µM (titrated, usually from 130 µM), actives largely listed as inhibitors. 350,000 compounds, 0.28% hits. AID 485290; note: nearly all actives have a fitted effect of over 40% in size
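Steps: enzyme plus compound, 15 min RT; add biotin/phosphotyrosine-FITC oligonucleotide (15 nM final), react 5 min; add donor/acceptor beads (10 ug/ml final), 10 min; read AlphaScreen. Tdp1 at 1 nM final.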
Hits are given with their value; 0 = inactive; ? = inconclusive; - = no result given; ! = a repeat was not active; [ ] = dose if it differs, or a comment. Shown are actives, neighbours in structure and some others; about 18% of the full set was active somewhere. Calls come from the whole dose curve; as a rule, active = well fitted curve in the direction sought with a large enough effect; inconclusive = small, poorly fitted or top-dose-only effect, or another doubt; inactive = no such curve, though single readings can be large; an effect the other way counts as inactive or inconclusive.

SMILES	GCN5L2 inh	VDR inhibitor	TDP1 cell noCPT	TDP1 cell CPT	PLK1 PBD inh	TDP1 inh
COc1ccccc1NC(=O)Nc1nc(CC(=O)NCc2c(F)cccc2F)cs1	0	0	21µM	?	0	0
CC(O)CN(C)C (stereo unspecified)	0	0	0	0	-	0
C#CC(=O)CCC1CCCN1C(=O)OC(C)(C)C (stereo unspecified)	0	?	?	15µM	0	0
CCCCn1cc2c(c1-c1ccc(Cl)cc1)c(=O)n(C)c(=O)n2C	0	0	15µM	?	-	0
Nc1ncnc2c1ncn2[C@@H]1O[C@H](COP(=O)(O)OP(=O)(O)OC[C@H]2OC(O)[C@H](O)[C@@H]2O)[C@@H](O)[C@H]1O (stereo partly specified)	0	0	?	0	-	0
Cc1ccc(/C=C2\C(=N)N3N=C(CC(=O)N4CCOCC4)SC3=NC2=O)o1	0	0	0	0	26.7µM	0
CC(C)N1CC2(CC(c3ccccc3C(F)(F)F)=NO2)CN1C(=O)c1ccco1 (stereo unspecified)	-	-	8.2µM	?	0	-
COc1ccc2sc(-c3ccc(S(C)(=O)=O)cc3)c(C(=O)NCCc3c[nH]c4ccccc34)c2c1	0	0	16.4µM	20.6µM	0	0
COc1ccccc1CCC(=O)Nc1cccc(S(=O)(=O)N2CCCC2)c1	0	0	?	?	0	0
O=C(Nc1ccccn1)C1(c2ccccc2)CCCC1	0	0	?	?	0	0
CN(C)CCO[C@@H](c1ccc(Cl)cc1)c1ccccn1	0	0	0	0	0	0
Cn1c(N)c(C(=O)COC(=O)c2cc(S(=O)(=O)NCc3ccccc3)ccc2O)c(=O)n(C)c1=O	-	0	0	0	0	-
COc1cc(Cl)c(C)cc1NC(=O)Cn1ncc2c([nH]c3ccccc32)c1=O	0	0	0	0	-	0
Cc1ccccc1NC(=O)Nc1nnc(N(C)Cc2ccccc2)s1	0	0	16µM	?	-	0
CCN(CC)C(=O)[C@H]1CC(CC(=O)NCc2cccc(C(F)(F)F)c2)C(=O)N2CCc3c([nH]c4ccc(OC)cc34)[C@]12C (stereo partly specified)	0	0	15µM	16µM	0	0
CCN(CC)CCNC(=O)C1CCN(c2cc(C)nc3c(-c4ccc(Cl)cc4)c(C)nn23)CC1	0	0	4.1µM	3.7µM	-	0
Cc1c(O)cccc1C(=O)N[C@@H](CSc1ccccc1)[C@H](O)CN1C[C@H]2CCCC[C@H]2C[C@H]1C(=O)NC(C)(C)C	0	?	23.1µM!	9.2µM!	0	0
O=C(Cc1ccccc1)NC(NC(=O)Cc1ccccc1)c1cccc([N+](=O)[O-])c1	0	0	18.4µM	?	?	0
CN1C/C(=C/c2ccc(B(O)O)cc2)C(=O)/C(=C/c2ccc(B(O)O)cc2)C1	0	4.47µM	-	-	-	0
COc1ccc(CNC(=O)CNC(=O)c2c(C)nn(C)c2Cl)cc1	0	0	0	0	0	0
COc1cc(CN2CC(=O)N(c3cc(Cl)ccc3C)C2=S)cc(OC)c1OC	0	?	21µM	21µM	15µM	-
O=C(CCl)N(c1ccccc1)c1c[nH]c2ccccc12	0	0	2.91µM	2.31µM	0	-
Cn1c(NCc2ccccc2)nc2cc(-c3ccccc3)sc2c1=O	-	-	?	?	0	-
O=C(Cc1ccc(NC(=O)N2CCSc3ncccc32)cc1)NCCc1ccccc1	0	0	0	?	-	0
Cc1nc(NCCc2ccc(O)cc2)c2nnn(Cc3ccccc3)c2n1	0	0	15µM	?	0	-
SMILES	GCN5L2 inh	VDR inhibitor	TDP1 cell noCPT	TDP1 cell CPT	PLK1 PBD inh	TDP1 inh
CC(=O)C(Cc1ccccc1)NC(=O)COC(=O)c1ccc(-n2cnnn2)cc1 (stereo unspecified)	0	0	0	0	0	0
Cc1cc(C(=O)CSc2ncccn2)c(C)n1Cc1ccco1	0	0	0	0	0	0
COC(=O)C(/C=C/C(C)Cc1cc(Br)cc(OCc2ccccc2)c1OC)OCc1ccccc1 (stereo unspecified)	-	-	-	-	-	0[21 µM]
Cc1ccc(C(=O)O)cc1-c1ccc(/C=C2/NC(=O)N(c3ccccc3)C2=O)o1	0	0	0	0	?	1.6µM
CC(C)CC(=O)NC(NC(=O)CC(C)C)c1cccc([N+](=O)[O-])c1	0	0	0	0	0	0
CCOC(=O)C1(Cc2ccc(OC)cc2)CCN(C(=O)c2cc(C)on2)CC1	0	0	?	0	0	0
CC1=CC(C)(C)n2c(O)c(N=NC(N)=S)c3cc(C)cc1c32	0	0	0	0	0	0
CN(C)c1ccc(C2C=Cc3ccccc32)c2ccccc12 (stereo unspecified)	-	-	?	0	-	-
CSc1ccccc1OCc1cc(C(=O)NC(C)c2cnn(C)c2)no1 (stereo unspecified)	?	0	?	?	0	0
CCn1c(-c2ccc[nH]c2=O)nc2ccccc21	0	0	0	0	0	-
CCOC(=O)c1ccc(C(=S)N2CCCC2)cc1	0	0	0	0	7.5µM	-
Clc1ccc(-c2nnc3c4ccccc4nc(N4CCOCC4)n23)cc1Cl	0	0	10µM	18µM	0	0
O=C(c1ccc2c(c1)OCCO2)N(Cc1cccnc1)c1nc2c(F)cc(F)cc2s1	0	0	?	?	-	0
COc1ccccc1/C=C/C=N/N1CCN(Cc2ccc(Cl)cc2)CC1	0	0	?	?	0	0
COc1cccc(-c2cncnc2N(C)Cc2ccco2)c1	0	?	0	0	-	-
COc1cc(=O)n2c(c1C(=O)NCc1ccco1)CCN(Cc1cccc(C(F)(F)F)c1)CC2	-	-	0	0[9.04 µM]	-	-
CCc1cccc(NC(=O)CSC2=Nc3ccccc3N=C(c3ccc(F)cc3)C2)c1	0	0	13µM	20.6µM	-	0
CCOC(=O)c1cccc(NC(=O)C2CCCN(S(=O)(=O)c3c(C)nn(C)c3C)C2)c1 (stereo unspecified)	0	0	?	20.6µM	?	0
Cc1cc(Oc2ccccc2)nc(-c2ccccc2)n1	0	0	0	0	0	0
CCN(C(=O)c1cc2c(=O)oc3ccc(C)cc3c2s1)c1ccccc1F	0	0	21µM	?	-	0
Cc1ccc(S(=O)(=O)NNC(=O)Nc2ccc(Cl)c(Cl)c2)cc1	0	0	16µM	?	0	0
Cc1[nH][nH]c(=O)c1C(c1ccc(Cl)cc1)c1c(C)[nH][nH]c1=O	0	0	0	0	30µM	0
COc1ccccc1-n1c(C)cc(/C=C2\C(=N)N3N=C(CC(=O)N4CCOCC4)SC3=NC2=O)c1C	0	0	?	18.4µM	0	0
O=C(NCc1ccco1)c1cnn2c1NC(c1ccc(Br)cc1)CC2C(F)(F)F (stereo unspecified)	0	?	4.1µM	4.1µM	3µM	0
